{
  "source": "PubChem BioAssay AID2634",
  "about": "(National Center for Advancing Translational Sciences (NCATS), 2010)",
  "note": "Records with an inconclusive call do not appear. The source made the active and inactive calls.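 The calls were made as follows: active = compounds whose potency, the dose giving half inhibition, is below 20 µM; inconclusive = compounds meeting neither the active nor the inactive rule; inactive = potency over 20 µM or below 50% inhibition when unfitted.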",
  "data": [
    {"target": "Integrin alpha-IIb (Homo sapiens) (UniProt P08514)", "sequence (P08514 whole entry, looked up)": "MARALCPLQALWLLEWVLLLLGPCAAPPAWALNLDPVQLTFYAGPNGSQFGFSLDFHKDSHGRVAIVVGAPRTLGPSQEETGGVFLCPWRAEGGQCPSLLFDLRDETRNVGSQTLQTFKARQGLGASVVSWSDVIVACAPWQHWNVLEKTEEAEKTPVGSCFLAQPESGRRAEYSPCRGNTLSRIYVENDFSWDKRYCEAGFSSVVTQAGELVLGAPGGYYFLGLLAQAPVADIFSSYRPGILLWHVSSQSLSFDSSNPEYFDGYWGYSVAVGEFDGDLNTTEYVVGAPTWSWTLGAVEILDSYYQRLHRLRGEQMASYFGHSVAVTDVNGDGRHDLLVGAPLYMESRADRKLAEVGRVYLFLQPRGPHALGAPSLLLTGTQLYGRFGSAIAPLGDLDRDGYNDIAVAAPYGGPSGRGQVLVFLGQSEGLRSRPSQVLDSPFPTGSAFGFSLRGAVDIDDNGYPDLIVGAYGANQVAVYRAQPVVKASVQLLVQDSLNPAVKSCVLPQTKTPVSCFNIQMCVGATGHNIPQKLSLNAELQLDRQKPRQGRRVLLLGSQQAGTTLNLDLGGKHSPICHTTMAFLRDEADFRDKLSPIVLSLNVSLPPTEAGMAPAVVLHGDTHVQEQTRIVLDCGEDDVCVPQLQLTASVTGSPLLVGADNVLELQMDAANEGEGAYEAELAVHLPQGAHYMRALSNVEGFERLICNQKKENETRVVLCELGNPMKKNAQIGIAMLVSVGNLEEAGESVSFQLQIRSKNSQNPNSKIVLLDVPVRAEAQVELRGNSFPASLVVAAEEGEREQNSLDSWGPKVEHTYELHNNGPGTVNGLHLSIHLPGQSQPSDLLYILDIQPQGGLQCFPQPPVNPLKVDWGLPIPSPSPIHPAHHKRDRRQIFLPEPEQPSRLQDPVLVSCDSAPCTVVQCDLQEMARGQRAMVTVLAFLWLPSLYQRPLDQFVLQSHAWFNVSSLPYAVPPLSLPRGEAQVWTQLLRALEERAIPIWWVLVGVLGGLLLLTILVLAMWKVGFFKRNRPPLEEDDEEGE", "experiment": "Platelet Adhesion Secondary Assay for Inhibitors of Platelet Integrin alphallb-beta3", "conditions": "human platelet adhesion to fibrinogen, calcein fluorescence; at 30 µM, stronger effect = higher value unless noted", "excerpt": "NIH Molecular Libraries Probe Production Network [MLPCN] NIH Chemical Genomics Center [NCGC] MLPCN Grant: 1 R03 MH083257-01 Assay Provider: Barry Coller, Rockefeller University NCGC Assay Overview: The alphaIIbbeta3 receptor plays a vital role in hemostasis and thrombosis, where receptor deficiency causes the hemorrhagic disorder, Glanzmann thrombasthenia, and uncontrolled receptor activation causes thrombosis and blood vessel occlusion. Small molecule inhibitors of alphaIIbbeta3, tirofiban and eptifibatide, have undesirable side effects thought to arise from conformational changes in alphaIIbbeta3. These changes transiently activate the receptor to cause spontaneous platelet aggregation and thrombus formation. […] This secondary assay measures the binding of human plates to fibrinogen, an extracellular matrix protein (Blue et al., 2008). Platelets were loaded with a fluorescent dye, calcein, and added to fibrinogen-coated plates. Following incubation, unbound platelets were removed by washing and bound platelets were detected by measuring fluorescence intensity. Inhibitors of alphaIIbbeta3 block platelet binding to fibrinogen and result in a decrease in fluorescence intensity.\nNCGC Assay Protocol Summary: Human fibrinogen (50 ug/mL) in Tris/saline (100 mM NaCl, 50 mM Tris/HCl, pH 7.4; American Diagnostica, Stamford, CT) was added to black, clear-bottom, untreated polystyrene, nonsterile 384-well microtiter plate wells (Corning no. 3711; Acton, MA) using a peristaltic microplate dispenser (WellMate; Matrix, Hudson, NH). After incubating at 22 C for 1 hour, plates were washed 4 times with Tris/saline using an automated plate washer (ELX405; Bio-Tek, Winooski, VT), and wells were then blocked with HBMT (138 mM NaCl, 12 mM NaHCO3, 10 mM HEPES, 2.7 mM KCl, 0.4 mM NaH2PO4, 0.1% glucose, 0.35% BSA, pH 7.4) for at least 1 hour. After 2 additional washes, 15 uL HBMT was allowed to remain in each well. Compounds were added to the wells with a liquid handling robot (MiniTrak V; PerkinElmer, Wellesley, MA) using a pin tool (VP Scientific, San Diego, CA) that added 0.1 uL compound in DMSO. Fifteen microliters 5E11/L calcein-labeled platelets were then added (2.5E11/L final concentration). After 1 hour of adhesion, wells were washed 4 times with HBMT-CaCl2/MgCl2 and the plates were read by an Envision (Perkin Elmer) to detect calcein fluorescence (490 nm excitation and 515 nm emission). Positive controls consisted of wells containing platelets without compounds. Negative controls were wells containing platelets and known inhibitors of alphaIIbbeta3, including mAbs 7E3 and 10E5, and EDTA. Reference Blue R, Murcia M, Karan C, Jirouskova M, and Coller BS. Application of high-throughput screening to identify a novel alphaIIb-specific small- molecule inhibitor of alphaIIbbeta3-mediated platelet interaction with fibrinogen. Blood. 2008, 111(3):1248-56", "values": [
      {"smiles": "Cc1nn2c(=O)cc(N3CCNCC3)nc2s1", "inhibition": "20% (inactive)"},
      {"smiles": "CCc1nn2c(=O)cc(N3CCNCC3)nc2s1", "inhibition": "35% (inactive)"},
      {"smiles": "CCc1nn2c(=O)cc(N3CCN(C)CC3)nc2s1", "inhibition": "23% (inactive)"},
      {"smiles": "CCc1nn2c(=O)c(F)c(N3CCNCC3)nc2s1", "inhibition": "41% [inhibition, at 100 µM, stronger effect = higher value]", "outcome": "inactive"},
      {"smiles": "CCc1nn2c(=O)c(C)c(N3CCNCC3)nc2s1", "outcome": "inactive", "inhibition": "55% [inhibition, at 100 µM, stronger effect = higher value]"}
    ]}
  ]
}
